According to the supplement of paper PMC11732987, “Enantioselective OTUD7B fragment discovery through chemoproteomics screening and high-throughput optimisation” (Communications Chemistry, 2025):

Columns and labels:
Experiment in all cases: log2 ratio of Biotin-Ahx-Ub-VS probe labelling (fragment/DMSO); higher = less target engagement (more negative = stronger competition), active = hit call of the paper (q ≤ 0.05, log2 ratio ≤ -1)
Conditions in all cases: compound concentration: 200 uM; treatment time: 3 h
USP42 = target: T1, USP42 (UniProt Q9H9J4)
T1 sequence (whole entry): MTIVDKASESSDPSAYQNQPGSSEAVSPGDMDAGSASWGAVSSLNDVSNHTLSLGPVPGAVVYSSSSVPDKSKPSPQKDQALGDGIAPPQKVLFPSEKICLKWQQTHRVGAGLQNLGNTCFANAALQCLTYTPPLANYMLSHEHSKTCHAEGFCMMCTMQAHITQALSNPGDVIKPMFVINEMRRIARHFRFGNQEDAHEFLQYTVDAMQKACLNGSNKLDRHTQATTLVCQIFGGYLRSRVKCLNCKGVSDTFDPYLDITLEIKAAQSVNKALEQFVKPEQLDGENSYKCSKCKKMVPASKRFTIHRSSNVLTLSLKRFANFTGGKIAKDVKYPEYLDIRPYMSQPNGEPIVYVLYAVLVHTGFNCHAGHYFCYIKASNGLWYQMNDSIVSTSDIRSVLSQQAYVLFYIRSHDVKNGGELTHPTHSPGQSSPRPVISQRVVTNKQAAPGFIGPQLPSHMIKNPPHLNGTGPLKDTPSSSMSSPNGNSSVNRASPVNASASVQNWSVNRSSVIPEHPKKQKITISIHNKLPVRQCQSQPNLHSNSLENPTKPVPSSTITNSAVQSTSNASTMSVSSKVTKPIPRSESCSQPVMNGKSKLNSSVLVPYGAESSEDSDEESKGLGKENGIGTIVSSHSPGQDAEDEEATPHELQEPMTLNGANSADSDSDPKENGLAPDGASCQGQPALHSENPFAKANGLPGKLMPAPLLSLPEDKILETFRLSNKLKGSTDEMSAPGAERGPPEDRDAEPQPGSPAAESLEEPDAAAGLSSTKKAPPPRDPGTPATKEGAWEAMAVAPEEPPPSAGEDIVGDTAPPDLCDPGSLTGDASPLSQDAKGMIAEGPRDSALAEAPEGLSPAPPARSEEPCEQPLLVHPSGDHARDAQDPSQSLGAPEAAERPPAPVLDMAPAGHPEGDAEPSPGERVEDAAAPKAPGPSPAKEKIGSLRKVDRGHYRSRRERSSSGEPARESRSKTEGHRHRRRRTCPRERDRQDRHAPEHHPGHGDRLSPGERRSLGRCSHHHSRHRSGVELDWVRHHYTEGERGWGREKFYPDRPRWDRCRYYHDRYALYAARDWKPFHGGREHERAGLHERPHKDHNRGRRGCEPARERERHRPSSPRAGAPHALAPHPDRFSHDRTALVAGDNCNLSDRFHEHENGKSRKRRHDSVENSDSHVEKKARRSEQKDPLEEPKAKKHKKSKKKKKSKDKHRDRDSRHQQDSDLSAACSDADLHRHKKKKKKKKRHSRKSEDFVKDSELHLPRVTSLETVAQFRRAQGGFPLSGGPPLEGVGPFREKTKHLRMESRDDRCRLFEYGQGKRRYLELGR
Outline: (§1)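 Average log2 ratios of fragment over vehicle were obtained by unpaired t-test from global-median-normalised Spectronaut label-free quantities. Proteins with ≥2 unique peptides were included. HEK293T lysate (495 µg per sample) was treated in triplicate with fragment at 200 µM or vehicle for 3 h, then with Biotin-Ahx-Ub-VS at 0.5 µM final for 1 h, and labelled DUBs were NeutrAvidin-enriched and run by diaPASEF LC-MS/MS.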

USP46 = USP46 (UniProt P62068)
Outline: as §1

USP47 = target: T2, USP47 (UniProt Q96K76)
T2 sequence (whole entry): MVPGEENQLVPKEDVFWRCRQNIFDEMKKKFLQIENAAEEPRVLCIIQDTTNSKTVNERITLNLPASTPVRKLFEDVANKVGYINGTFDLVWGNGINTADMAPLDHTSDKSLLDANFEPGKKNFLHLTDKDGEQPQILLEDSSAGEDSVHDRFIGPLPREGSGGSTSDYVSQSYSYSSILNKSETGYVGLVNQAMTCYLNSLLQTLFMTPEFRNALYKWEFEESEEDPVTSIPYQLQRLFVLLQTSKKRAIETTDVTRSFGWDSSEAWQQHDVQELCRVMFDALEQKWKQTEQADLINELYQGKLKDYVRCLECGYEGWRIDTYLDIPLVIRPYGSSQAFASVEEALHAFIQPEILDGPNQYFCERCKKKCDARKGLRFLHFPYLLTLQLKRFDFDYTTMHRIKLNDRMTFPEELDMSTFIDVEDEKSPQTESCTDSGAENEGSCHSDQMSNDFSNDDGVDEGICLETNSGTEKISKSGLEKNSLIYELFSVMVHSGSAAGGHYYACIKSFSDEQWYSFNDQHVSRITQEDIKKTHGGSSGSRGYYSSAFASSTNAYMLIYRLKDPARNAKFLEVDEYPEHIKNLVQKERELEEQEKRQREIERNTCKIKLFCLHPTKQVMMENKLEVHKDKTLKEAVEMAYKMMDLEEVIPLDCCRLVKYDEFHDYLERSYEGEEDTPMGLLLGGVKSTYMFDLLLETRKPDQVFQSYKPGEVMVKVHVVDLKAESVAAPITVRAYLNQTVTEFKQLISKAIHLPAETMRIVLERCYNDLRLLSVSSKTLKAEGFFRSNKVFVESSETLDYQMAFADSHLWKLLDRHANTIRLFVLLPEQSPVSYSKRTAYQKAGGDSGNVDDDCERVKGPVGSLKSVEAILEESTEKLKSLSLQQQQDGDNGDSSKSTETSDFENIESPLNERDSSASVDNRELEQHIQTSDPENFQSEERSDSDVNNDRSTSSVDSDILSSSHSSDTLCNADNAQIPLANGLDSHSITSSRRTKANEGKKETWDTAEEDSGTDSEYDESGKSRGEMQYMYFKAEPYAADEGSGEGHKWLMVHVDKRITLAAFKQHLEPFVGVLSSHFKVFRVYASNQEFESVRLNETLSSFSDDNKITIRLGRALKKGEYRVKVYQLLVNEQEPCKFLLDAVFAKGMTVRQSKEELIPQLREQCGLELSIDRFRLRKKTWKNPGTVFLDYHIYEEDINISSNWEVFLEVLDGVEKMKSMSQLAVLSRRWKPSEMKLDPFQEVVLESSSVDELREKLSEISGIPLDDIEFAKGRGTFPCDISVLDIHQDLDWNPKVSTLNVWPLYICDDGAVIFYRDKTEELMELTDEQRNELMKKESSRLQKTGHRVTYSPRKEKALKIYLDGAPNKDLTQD
Outline: as §1

USP48 = target: T3, USP48 (UniProt Q86UV5)
T3 sequence (whole entry): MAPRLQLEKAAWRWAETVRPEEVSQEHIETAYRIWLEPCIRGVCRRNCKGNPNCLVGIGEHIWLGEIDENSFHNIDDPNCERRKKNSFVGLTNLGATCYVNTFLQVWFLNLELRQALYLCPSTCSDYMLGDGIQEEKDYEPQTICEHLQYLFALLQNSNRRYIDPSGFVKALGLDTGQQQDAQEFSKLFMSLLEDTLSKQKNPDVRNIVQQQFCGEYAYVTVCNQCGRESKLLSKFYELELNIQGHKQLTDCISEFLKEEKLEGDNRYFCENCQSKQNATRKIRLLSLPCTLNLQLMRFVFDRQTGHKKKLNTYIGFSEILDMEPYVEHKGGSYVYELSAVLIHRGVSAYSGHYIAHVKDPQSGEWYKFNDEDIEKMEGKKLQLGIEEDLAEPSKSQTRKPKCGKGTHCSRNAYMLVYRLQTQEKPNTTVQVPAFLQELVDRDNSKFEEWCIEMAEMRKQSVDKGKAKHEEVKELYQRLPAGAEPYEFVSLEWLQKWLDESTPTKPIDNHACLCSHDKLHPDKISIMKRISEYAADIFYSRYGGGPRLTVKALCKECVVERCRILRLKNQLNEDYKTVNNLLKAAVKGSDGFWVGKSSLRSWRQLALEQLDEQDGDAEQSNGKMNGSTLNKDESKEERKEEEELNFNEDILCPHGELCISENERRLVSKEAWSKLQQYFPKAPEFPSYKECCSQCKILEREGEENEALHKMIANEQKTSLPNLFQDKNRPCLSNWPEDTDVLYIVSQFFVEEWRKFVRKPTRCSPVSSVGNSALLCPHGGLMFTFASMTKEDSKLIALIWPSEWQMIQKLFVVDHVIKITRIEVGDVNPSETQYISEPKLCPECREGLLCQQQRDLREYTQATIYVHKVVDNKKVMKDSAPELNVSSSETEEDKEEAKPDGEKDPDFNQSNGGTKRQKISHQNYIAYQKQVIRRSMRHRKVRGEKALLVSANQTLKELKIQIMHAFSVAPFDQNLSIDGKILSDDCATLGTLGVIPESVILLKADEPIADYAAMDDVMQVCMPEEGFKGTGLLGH
Outline: as §1

USP5 = target: T4, USP5 (UniProt P45974)
T4 sequence (whole entry): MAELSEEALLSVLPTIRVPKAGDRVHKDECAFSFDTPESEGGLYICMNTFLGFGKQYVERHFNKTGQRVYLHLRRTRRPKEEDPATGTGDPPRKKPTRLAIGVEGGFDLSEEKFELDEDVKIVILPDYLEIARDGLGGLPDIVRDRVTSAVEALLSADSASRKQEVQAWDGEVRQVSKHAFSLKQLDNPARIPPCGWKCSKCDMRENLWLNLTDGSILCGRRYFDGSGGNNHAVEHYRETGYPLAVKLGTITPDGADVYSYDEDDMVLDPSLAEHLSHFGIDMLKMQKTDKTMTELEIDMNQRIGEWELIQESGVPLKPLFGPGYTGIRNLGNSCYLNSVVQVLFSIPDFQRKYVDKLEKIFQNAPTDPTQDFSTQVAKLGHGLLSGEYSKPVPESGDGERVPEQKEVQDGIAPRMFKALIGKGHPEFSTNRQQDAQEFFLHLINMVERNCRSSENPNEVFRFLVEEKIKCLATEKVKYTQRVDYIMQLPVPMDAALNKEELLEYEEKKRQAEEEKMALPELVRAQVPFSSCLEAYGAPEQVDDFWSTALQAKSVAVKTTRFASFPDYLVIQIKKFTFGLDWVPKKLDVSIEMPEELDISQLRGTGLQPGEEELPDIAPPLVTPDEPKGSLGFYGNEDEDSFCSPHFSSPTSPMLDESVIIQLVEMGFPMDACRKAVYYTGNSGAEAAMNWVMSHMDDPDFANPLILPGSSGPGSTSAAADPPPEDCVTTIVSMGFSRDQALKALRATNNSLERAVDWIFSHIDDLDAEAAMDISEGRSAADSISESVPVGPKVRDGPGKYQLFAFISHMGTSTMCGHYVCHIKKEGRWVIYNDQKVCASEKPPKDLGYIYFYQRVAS
Outline: as §1

USP54 = USP54 (UniProt Q70EL1)
Outline: as §1

USP7 = USP7 (UniProt Q93009)
Outline: as §1

USP8 = target: T5, USP8 (UniProt P40818)
T5 sequence (whole entry): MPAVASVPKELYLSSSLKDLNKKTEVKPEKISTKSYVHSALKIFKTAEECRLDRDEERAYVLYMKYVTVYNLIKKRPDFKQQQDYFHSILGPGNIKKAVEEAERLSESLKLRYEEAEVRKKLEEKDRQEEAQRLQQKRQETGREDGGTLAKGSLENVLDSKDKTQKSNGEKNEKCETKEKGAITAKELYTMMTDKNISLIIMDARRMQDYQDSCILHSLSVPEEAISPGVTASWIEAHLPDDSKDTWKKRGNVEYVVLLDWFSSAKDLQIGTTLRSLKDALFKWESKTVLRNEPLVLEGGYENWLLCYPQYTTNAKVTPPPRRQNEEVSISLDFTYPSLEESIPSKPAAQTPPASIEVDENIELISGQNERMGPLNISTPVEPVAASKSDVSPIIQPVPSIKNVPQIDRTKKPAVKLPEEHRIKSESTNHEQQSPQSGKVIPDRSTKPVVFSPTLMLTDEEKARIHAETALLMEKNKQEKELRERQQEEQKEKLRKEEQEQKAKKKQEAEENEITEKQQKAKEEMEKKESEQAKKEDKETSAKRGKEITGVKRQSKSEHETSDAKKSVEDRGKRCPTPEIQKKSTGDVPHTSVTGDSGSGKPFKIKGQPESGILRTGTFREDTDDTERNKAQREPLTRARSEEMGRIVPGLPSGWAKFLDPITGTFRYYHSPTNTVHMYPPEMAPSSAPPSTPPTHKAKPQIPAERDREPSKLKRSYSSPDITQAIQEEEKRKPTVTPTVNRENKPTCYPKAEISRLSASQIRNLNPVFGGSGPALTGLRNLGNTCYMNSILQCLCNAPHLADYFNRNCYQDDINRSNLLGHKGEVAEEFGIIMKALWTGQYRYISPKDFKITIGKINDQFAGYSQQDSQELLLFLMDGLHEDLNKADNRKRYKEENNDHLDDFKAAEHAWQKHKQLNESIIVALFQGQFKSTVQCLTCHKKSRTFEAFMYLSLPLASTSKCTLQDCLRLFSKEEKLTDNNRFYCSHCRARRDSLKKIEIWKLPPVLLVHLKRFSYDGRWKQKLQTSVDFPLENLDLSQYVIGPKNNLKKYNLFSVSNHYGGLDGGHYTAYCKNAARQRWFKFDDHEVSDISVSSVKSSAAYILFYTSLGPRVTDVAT
Outline: as §1

USP9X = USP9X (UniProt Q93008)
Outline: as §1

UniProt O00487 = target: UniProt O00487
Outline: as §1

Measured: log2 ratio of Biotin-Ahx-Ub-VS probe labelling

Sequence of USP9X (Q93008 whole entry): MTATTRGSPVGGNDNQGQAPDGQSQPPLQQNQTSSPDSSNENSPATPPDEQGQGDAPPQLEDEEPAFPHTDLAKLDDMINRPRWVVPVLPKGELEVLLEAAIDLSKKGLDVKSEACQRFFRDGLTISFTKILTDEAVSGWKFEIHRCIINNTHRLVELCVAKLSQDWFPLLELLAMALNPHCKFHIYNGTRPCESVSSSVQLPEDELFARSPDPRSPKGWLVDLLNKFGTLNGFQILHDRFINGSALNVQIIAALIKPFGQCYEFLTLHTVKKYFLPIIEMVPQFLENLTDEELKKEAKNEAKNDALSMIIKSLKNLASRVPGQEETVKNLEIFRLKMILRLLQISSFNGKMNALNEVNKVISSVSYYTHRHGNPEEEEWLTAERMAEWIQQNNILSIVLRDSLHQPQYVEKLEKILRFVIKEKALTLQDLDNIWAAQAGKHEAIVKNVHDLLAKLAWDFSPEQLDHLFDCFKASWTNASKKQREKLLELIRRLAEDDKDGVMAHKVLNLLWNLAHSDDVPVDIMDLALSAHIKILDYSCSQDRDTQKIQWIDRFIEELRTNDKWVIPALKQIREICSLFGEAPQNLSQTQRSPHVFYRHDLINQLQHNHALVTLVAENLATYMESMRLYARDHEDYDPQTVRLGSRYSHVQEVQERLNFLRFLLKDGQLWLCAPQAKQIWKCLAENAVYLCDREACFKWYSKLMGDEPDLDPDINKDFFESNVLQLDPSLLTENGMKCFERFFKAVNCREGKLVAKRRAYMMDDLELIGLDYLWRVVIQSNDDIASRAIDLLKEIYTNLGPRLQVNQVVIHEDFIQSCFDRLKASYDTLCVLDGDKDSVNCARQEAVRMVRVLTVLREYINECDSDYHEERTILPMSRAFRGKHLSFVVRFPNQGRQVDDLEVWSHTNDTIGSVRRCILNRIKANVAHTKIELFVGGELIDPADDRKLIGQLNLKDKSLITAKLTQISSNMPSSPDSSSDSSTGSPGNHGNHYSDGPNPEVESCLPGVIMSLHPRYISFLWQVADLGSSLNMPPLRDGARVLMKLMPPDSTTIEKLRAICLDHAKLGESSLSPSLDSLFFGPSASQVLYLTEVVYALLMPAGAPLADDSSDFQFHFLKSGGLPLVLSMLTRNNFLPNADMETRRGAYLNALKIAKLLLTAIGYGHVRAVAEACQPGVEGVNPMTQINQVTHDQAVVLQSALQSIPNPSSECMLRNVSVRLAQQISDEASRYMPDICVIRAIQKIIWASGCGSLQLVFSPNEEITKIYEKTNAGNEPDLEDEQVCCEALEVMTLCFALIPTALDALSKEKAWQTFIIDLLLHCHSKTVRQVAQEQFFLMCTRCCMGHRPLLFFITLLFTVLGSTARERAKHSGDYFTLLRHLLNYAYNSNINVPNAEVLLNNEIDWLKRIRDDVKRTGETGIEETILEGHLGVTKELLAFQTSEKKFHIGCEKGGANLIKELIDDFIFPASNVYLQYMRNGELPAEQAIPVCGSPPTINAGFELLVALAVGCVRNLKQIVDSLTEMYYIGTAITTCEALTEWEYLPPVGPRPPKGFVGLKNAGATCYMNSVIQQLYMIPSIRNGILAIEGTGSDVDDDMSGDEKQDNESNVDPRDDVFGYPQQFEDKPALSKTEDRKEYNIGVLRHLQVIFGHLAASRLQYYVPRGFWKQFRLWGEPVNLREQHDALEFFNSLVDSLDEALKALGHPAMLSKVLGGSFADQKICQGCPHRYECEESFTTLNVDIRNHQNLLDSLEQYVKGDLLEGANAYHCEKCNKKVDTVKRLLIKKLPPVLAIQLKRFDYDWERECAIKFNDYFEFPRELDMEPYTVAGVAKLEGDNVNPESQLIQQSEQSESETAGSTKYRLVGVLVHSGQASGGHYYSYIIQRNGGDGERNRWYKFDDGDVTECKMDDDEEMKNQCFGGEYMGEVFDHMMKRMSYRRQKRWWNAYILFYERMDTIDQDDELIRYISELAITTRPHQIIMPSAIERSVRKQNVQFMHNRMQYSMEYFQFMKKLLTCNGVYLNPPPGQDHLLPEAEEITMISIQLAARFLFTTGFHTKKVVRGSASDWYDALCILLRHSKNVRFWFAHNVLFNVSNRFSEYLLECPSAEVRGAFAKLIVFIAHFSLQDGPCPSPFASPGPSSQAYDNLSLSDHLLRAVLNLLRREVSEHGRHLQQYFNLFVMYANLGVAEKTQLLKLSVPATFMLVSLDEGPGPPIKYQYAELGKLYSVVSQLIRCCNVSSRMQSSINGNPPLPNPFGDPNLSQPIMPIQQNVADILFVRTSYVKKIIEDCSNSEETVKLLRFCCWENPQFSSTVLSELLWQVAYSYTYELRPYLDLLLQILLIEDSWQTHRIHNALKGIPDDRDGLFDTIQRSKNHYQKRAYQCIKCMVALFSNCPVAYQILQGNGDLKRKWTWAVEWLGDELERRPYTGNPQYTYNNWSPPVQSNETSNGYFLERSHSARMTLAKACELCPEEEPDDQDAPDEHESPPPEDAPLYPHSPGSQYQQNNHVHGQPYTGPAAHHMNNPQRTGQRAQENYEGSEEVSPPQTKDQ
Sequence of UniProt O00487 (O00487 whole entry): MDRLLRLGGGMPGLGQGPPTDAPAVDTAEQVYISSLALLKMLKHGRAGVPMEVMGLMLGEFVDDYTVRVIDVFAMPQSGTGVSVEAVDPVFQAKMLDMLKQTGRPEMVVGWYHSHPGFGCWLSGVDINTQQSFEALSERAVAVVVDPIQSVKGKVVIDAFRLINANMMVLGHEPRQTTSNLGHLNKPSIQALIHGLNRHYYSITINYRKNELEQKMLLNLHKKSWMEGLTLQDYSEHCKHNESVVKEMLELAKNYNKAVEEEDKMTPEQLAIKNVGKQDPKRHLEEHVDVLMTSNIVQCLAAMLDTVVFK
Sequence of USP54 (Q70EL1 whole entry): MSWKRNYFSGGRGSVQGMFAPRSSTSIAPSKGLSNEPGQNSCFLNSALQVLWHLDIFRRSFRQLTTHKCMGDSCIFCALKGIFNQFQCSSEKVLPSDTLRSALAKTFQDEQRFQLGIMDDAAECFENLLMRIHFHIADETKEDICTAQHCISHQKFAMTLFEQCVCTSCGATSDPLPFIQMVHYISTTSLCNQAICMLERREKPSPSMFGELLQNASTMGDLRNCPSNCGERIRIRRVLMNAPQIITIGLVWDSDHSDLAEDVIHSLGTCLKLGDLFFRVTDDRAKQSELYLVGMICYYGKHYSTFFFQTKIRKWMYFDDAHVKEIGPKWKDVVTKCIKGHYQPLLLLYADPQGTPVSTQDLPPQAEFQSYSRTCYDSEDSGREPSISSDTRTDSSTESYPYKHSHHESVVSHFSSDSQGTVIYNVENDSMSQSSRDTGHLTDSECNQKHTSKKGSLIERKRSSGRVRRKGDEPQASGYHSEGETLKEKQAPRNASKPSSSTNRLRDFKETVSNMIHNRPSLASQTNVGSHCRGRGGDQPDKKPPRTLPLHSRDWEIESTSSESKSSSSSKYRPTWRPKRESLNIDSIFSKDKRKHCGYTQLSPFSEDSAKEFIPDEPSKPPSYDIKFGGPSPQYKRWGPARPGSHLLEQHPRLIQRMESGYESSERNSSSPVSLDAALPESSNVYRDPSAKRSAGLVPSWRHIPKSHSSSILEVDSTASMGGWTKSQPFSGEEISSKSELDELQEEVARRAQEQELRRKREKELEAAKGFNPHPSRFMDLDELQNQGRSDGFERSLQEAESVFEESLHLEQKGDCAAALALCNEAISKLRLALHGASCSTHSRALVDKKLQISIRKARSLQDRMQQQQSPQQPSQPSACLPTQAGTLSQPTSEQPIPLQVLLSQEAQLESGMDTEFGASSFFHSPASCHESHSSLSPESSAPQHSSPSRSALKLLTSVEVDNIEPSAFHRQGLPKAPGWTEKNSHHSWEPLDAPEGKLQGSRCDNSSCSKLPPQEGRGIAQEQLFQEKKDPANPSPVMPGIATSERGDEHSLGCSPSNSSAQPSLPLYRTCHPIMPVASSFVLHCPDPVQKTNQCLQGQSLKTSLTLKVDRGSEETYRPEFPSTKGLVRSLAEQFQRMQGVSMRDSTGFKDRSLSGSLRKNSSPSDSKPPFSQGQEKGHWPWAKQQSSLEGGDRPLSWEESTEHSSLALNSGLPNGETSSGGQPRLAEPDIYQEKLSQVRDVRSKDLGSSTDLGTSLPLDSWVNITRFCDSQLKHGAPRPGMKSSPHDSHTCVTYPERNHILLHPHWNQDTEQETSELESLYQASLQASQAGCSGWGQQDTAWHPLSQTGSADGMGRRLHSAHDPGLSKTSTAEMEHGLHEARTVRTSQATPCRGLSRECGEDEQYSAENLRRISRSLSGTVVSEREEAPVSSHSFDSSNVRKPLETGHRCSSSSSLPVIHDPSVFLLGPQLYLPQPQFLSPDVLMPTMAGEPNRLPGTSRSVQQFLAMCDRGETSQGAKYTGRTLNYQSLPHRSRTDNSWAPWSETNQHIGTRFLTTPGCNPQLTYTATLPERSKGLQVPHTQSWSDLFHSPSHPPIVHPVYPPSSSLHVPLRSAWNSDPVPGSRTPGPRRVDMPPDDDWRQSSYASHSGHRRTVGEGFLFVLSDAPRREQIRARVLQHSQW
Sequence of USP46 (P62068 whole entry): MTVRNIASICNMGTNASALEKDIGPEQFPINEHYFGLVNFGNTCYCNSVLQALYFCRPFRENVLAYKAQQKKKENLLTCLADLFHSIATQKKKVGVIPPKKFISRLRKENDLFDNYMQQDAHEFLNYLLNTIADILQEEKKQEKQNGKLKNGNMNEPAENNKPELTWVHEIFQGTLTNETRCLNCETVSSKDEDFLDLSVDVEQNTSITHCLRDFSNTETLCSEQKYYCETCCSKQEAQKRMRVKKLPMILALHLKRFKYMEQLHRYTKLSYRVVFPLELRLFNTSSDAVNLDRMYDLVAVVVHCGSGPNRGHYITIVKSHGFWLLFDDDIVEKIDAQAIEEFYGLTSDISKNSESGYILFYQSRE

Cc1cc(C2CCCN2C(=O)CCl)nn1C.Cl (stereo not given)
inactive: USP42 0.512 | USP46 -0.144 | USP47 -0.308 | USP48 -0.159 | USP5 -0.0636 | USP54 -0.39 | USP7 -0.329 | USP8 -0.274 | USP9X -0.131 | UniProt O00487 -0.229
